Jurkat NFkB inh – lowers PMA/ionomycin-induced NF-kB signal in Jurkat cells; inhibition, % at 4 µM; 330,000 compounds, 0.53% hits; PMA/ionomycin-induced NF-kB luciferase reporter, luminescence; in the data active = inhibition above about 50%
TMEM16A inh – blocks the mouse calcium-activated chloride channel TMEM16A; HEK293 TMEM16A/YFP iodide influx fluorescence, ionomycin; Q8BHY3; 310,000 compounds, 1.2% hits; normalized B-score (activity score, 25-100; higher = stronger inhibition) at 10 µM;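 active = ratio plate-corrected score three or more library SD toward inhibition, starting fluorescence score within five deviations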;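 also: score derived from kinetic fluorescence span divided by baseline fluorescence per well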
Target sequence (Q8BHY3 whole entry, looked up): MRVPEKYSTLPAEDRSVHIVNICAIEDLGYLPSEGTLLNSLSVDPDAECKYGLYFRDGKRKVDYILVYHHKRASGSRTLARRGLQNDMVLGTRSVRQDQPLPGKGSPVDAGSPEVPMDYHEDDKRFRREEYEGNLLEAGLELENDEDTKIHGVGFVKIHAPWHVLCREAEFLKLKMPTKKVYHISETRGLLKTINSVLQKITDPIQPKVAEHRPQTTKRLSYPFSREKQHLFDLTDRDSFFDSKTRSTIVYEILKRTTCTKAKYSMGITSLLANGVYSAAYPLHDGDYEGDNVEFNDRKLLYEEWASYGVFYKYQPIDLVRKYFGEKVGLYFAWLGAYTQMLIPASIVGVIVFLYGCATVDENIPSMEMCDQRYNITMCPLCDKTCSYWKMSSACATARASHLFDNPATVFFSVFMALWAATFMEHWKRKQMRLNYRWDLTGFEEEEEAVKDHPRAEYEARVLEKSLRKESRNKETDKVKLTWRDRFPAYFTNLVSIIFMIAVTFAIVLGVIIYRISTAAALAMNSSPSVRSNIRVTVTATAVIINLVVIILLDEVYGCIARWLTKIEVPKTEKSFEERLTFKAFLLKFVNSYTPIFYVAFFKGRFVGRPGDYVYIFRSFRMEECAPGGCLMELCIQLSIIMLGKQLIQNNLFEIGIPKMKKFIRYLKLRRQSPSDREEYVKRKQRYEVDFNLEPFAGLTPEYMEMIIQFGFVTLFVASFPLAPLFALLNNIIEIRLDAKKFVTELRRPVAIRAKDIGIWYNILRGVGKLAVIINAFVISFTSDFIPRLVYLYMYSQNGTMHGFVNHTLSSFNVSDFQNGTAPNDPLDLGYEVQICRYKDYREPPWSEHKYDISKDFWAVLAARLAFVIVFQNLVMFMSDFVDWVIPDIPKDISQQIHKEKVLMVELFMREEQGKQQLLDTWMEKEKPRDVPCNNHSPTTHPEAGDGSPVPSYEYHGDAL
ANO1 activ – mouse TMEM16A channel activation, primary screen | AID 623877 | B-score at 10 µM | 340,000 compounds, 0.3% hits | HEK293 TMEM16A/YFP-H148Q/I152L, iodide quench fluorescence; stronger effect = lower value;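 active = fluorescence-ratio B-score plate-corrected deviation score at least 3 library SD below zero, with starting fluorescence score within 5 deviations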;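 also: channel opened by trigger with iodide after compound preincubation; score built on the fluorescence ratio of max minus min over baseline; more negative score means more quench and so TMEM16A activation or potentiation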
aSyn 5UTR inh – MLPCN primary screen, SNCA 5' untranslated region. alpha-synuclein 5'UTR reporter, inhibitor activity. inhibition, % (tested at 7.5 µM). 300,000 compounds, 0.82% hits. AID 1813; in the data active = inhibition above about 60%;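 also: H4 neuroglioblastoma cells stably carrying SNCA 5'UTR luciferase fusion; 0% = DMSO wells and 100% = positive control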
697 NFkB inh – inhibitors of the PMA/ionomycin-induced NF-kB reporter in 697 B cells; inhibition, % at 4 µM; 697 B-cell NF-kB luciferase reporter, 16 h; 330,000 compounds, 0.33% hits; in the data active = inhibition above about 35%
KLF5 inh – inhibitors of KLF5 expression; DLD-1 KLF5 promoter-luciferase reporter, luminescence; 290,000 compounds, 0.23% hits; inhibition, % at 5 µM;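 active = inhibition above a per-plate limit of that plate's mean compound inhibition plus 3 SD, cut at about 60% in these data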;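 also: 0% = DMSO wells and 100% = LY294002 at 200 µM; higher means less KLF5 promoter-driven luciferase light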
Active calls of the source: *; i = inactive; · = no result given. Only some compounds are listed: those with a hit (about 2.5% of all), similar ones and a draw of the others.

SMILES	Jurkat NFkB inh	TMEM16A inh	ANO1 activ	aSyn 5UTR inh	697 NFkB inh	KLF5 inh
CC1=C(C)C(=O)C(N2CCOCC2)=CC1=O	·	·	i	-6	·	-13
O=c1cc(OCc2ccccc2)cc[nH]1	11	·	i	·	19	·
Cc1ccnc(N/N=C/c2ccccc2)n1	-75	i	i	-90	-69	-101
CCOC(=O)C1=NN(C(=O)c2ccc(C)cc2)C(O)(c2ccc(Cl)cc2)C1 (stereo unspecified)	5	100*	i	8	6	-23
N#Cc1c(NC(=O)CCCC(=O)O)sc2c1CCCCC2	-6	i	i	90*	-11	-37
CCN1CCN(CC(=O)N2N=C(c3cccs3)CC2c2ccc(OC)c(OC)c2)C(=O)C1=O (stereo unspecified)	-11	i	i	-4	-28	-9
COC(=O)C1(CC2CC(c3ccccc3)=NO2)CCN(C(=O)OC(C)(C)C)CC1 (stereo unspecified)	3	25*	i	-13	-2	·
CCCN(CCC)S(=O)(=O)c1ccc(C(=O)Nc2nnc(-c3cccc(OC)c3)o2)cc1	-13	25*	i	70*	-64	-23
COc1cc(C(=O)Nc2scc(-c3ccc(Br)cc3)c2C(=O)O)cc(OC)c1OC	-4	100*	i	4	9	7
Cc1ccc(CNC(=O)c2ccccc2NC(=O)CN2CC(C)OC(C)C2)cc1 (stereo unspecified)	9	i	i	-14	22	18
CCOc1cc(CNCc2ccncc2)cc(Br)c1OCc1ccccc1F	22	25*	i	-16	-27	1
CCOc1ccc(C(=O)CSCCC(=O)O)cc1	16	i	i	68*	15	-20
O=C(CN1C(=O)NC2(CCCCC2)C1=O)NCCc1ccccc1	-2	·	i	·	13	·
O=C(N/N=C/c1c(O)ccc2ccccc12)c1[nH]ncc1Br	49	i	i	106*	-41	23
Cc1csc(NC(=O)c2ccc(N3CCCC3=O)cc2)n1	-24	i	i	101*	-67	-121
CCCCCc1c2c(cc(O)c1C(=O)O)OC(=O)c1cc(C(=O)CCCC)c(OC)cc1O2	-3	·	i	·	18	·
COc1ccc(CCCc2nnc(SCC(=O)Nc3cc(C)c(C)cc3Br)o2)cc1	-9	i	i	20	-18	3
CC(=O)c1ccc(S(=O)(=O)N2CCN(C(=O)c3ccc(-n4nc(C)c(Cl)c4C)cc3)CC2)cc1	23	·	i	·	-2	·
COCCCNc1nc(-c2ccc(Cl)cc2)nc2ccccc12	2	25*	i	34	-6	-23
O=C(CSc1ccccc1Cl)N1CCC(c2nc3ccccc3s2)CC1	-21	100*	i	·	-9	3
COc1ccc(/C=N/Nc2nnc(Cc3ccc(OC)c(OC)c3)c(=O)[nH]2)cc1	-6	i	i	7	4	-1
CC(C)(C)n1nnnc1CN1C2CCC1CC(NC(=O)Nc1ccccc1)C2 (stereo unspecified)	-8	i	i	20	25	-5
COc1ccc(-c2cc(C)nc3c(-c4ccccc4)cnn23)cc1	·	·	i	-38	·	-158
COc1ccc(CN2C(=O)c3ccccc3C(/C=N/OCc3ccc(Cl)cc3)C2=O)cc1 (stereo unspecified)	-1	i	i	10	3	-33
COc1ccc(CN2Cc3cccc4c3[C@@H](CC2=O)[C@H](O)[C@H](O)C4)cc1	2	·	-9.2*	·	6	·
SMILES	Jurkat NFkB inh	TMEM16A inh	ANO1 activ	aSyn 5UTR inh	697 NFkB inh	KLF5 inh
CC1CC(C)(C)CC2(C1)NC(=O)N(CC(=O)OCC(=O)Nc1cc(S(=O)(=O)N3CCCCC3)ccc1Cl)C2=O (stereo unspecified)	·	·	i	·	·	·
C#CCOCCOCCOCCNc1nc(N2CCN(C(=O)CCCCCCCCCCNC(=O)Cn3cc(CCCCCN)nn3)CC2)nc(N2CCN(C(=O)CCCCCCCCCCNC(=O)[C@H]([C@@H](C)CC)n3cc(CCCCN=C(N)N)nn3)CC2)n1	2	i	-21*	·	-16	·
N#C/C(=N/Nc1ccc([N+](=O)[O-])cc1)C(=N)N1CCCCC1	·	·	i	-86	·	-199
CCCCCc1c2c(cc(O)c1C(=O)O)OC(=O)c1c(cc(OC)cc1C(=O)CCCC)O2	0	100*	i	9	-1	-4
COc1ccc2nc3ccccc3[n+]([O-])c2c1	·	·	-10*	·	·	·
C/C(=N\NC(=O)c1c[nH]c2ccccc12)c1ccccn1	-52	i	i	72*	-119	-58
O=C(CNC(=O)c1ccccc1Br)N/N=C/c1cc(Br)ccc1O	20	i	i	70*	-7	-3
CC(=O)N1CCc2cc(S(=O)(=O)C(C)CC(=O)Nc3ccc(OC(F)(F)F)cc3)ccc21 (stereo unspecified)	-14	i	i	-38	-34	-61
CCOC(=O)C(C(=O)NCc1ccc(F)cc1)c1ncc(C(F)(F)F)cc1Cl (stereo unspecified)	6	i	i	19	24	-23
COc1ccc2ccccc2c1CNC(C)CCc1ccccc1 (stereo unspecified)	11	i	i	2	-17	-22
COc1ccc(C(C)=O)cc1CN1C(=O)NC(c2ccccc2)(c2ccccc2)C1=O	9	i	i	31	-24	-34
CCN(C(=O)COC(=O)c1ccccc1Cc1ccccc1)c1c(N)n(Cc2ccccc2)c(=O)[nH]c1=O	·	·	i	·	·	·
CCN(CC)CCCNC(=S)N1CCN(c2nc(-c3ccc(F)cc3)cs2)CC1	1	i	i	133*	-13	-10
CC[C@@H](C)[C@H](CNC)NC[C@@H](Cc1cccc2ccccc12)NCCc1cccc(C(F)(F)F)c1	25	100*	i	125*	9	-14
c1ccc(CCNc2ccnc3cc4ccccc4cc23)cc1	·	·	i	117*	·	-75
CC[C@H](C)[C@@H](C(=O)NCCCCCCCCCCC(=O)N1CCN(C(=O)OC(C)(C)C)CC1)n1cc(CCCCCNC(=O)OC(C)(C)C)nn1	43	25*	i	·	-55	·
COc1ccc(N(C(=O)Cc2cccs2)C(C(=O)NC2CCCCC2)c2cccn2C)cc1OC (stereo unspecified)	-3	i	-5.4*	8	6	28
COc1cccc(N(CC(=O)NCCSc2ccccn2)S(=O)(=O)c2ccccc2)c1	-9	i	i	-3	-17	-13
CCOC(=O)CN1C(=O)NC(C)(c2ccc(OC(F)F)cc2)C1=O (stereo unspecified)	13	25*	i	-1	19	17
COc1cccc(/C=N/Nc2ccc(S(=O)(=O)O)cc2)c1O	4	i	i	-3	13	-2
O=C(N/N=C/c1cc([N+](=O)[O-])ccc1O)c1ccc(COc2ccc3c(c2)CCC3)o1	8	i	i	87*	-98	26
CC1=NNC(=O)/C1=C\c1cn(-c2ccccc2)nc1-c1cccs1	35	i	i	9	-20	-27
